The target of one assay is PUM1 PUF domain R5-MRV (Homo sapiens, UniProt Q14671 828-1176, C1007M;Q1011V). Kind of assay: yeast three-hybrid, YBZ-1, SC-Leu-His + 0.5 mM 3-AT, 4 days. The settings on record: tags: N-Gal4 AD-HA kept; label: inside an RPR1-promoter hybrid RNA with tandem MS2 sites; ssRNA. In short, it runs like this:
(§1)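 Pumilio-1 PUF domain libraries, randomized (NNK) at the three base-contacting residues of each repeat, were co-expressed with matching RNA elements from a centromeric plasmid in strain YBZ-1 (LexA–MS2 coat fusion, HIS3 reporter). Transformants were plated on SC-Leu (input) and SC-Leu-His + 0.5 mM 3-AT (selection) for four days, and repeat regions were PCR-amplified and Illumina-sequenced. The interaction score is the log2 change in variant frequency from input to selection, with pseudocount 1 where absent.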
On to “GGCUAGAACUAGUGGAUCCCCCGGCGCCCGGCGGCUCGAGCCCGGGUAAGUGUGAAUAGUCUGCAUGCCGCCGGGCGCCAUGCCUGCAGGUCGACUCUAGAAAACAUG”, for which the binding signal was 2.45 log2 enrichment (interaction score).

Turning to “GGCUAGAACUAGUGGAUCCCCCGGCGCCCGGCGGCUCGAGCCCGGGUAAGUGUUAAUAGUCUGCAUGCCGCCGGGCGCCAUGCCUGCAGGUCGACUCUAGAAAACAUG”, the binding signal is 2.34 log2 enrichment (interaction score).

As to “GGCUAGAACUAGUGGAUCCCCCGGCGCCCGGCGGCUCGAGCCCGGGUAAGUGUAAAUAGUCUGCAUGCCGCCGGGCGCCAUGCCUGCAGGUCGACUCUAGAAAACAUG”, the binding signal is 1.85 log2 enrichment (interaction score).

Another assay deals with PUM1 PUF domain R4-PWG (Homo sapiens, UniProt Q14671 828-1176, N971P;H972W;Q975G). Described as above. The settings on record: tags: N-Gal4 AD-HA kept; label: inside an RPR1-promoter hybrid RNA with tandem MS2 sites; ssRNA. In a few lines: as §1
Regarding “GGCUAGAACUAGUGGAUCCCCCGGCGCCCGGCGGCUCGAGCCCGGGUAAGUGUAUAUAGUCUGCAUGCCGCCGGGCGCCAUGCCUGCAGGUCGACUCUAGAAAACAUG”, the binding signal is 6.71 log2 enrichment (interaction score).

For “GGCUAGAACUAGUGGAUCCCCCGGCGCCCGGCGGCUCGAGCCCGGGUAAGUGUACAUAGUCUGCAUGCCGCCGGGCGCCAUGCCUGCAGGUCGACUCUAGAAAACAUG”, the binding signal was 5.43 log2 enrichment (interaction score).

Turning to “GGCUAGAACUAGUGGAUCCCCCGGCGCCCGGCGGCUCGAGCCCGGGUAAGUGUAAAUAGUCUGCAUGCCGCCGGGCGCCAUGCCUGCAGGUCGACUCUAGAAAACAUG”, the binding signal was 5.84 log2 enrichment (interaction score).

The record behind these values is PMC8384837, “Expanding the binding specificity for RNA recognition by a PUF domain”.
